In all, about 5,500 compounds went through this assay and about 2,000 (36%) were called active. Not shown: some 18% with an inconclusive outcome. Rule as the data show it: active = normalized growth mostly below about 0.91 (no sharp cut-off); inconclusive = no clear call, values can overlap the other calls; inactive = mostly above about 0.92. The list shows a part of the results.
Experiment: chemical genetic growth profiling, strain panel (AID 1159580);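 also: tested at 20 µM; growth read once vehicle control cultures reached saturation at 30 °C; 1 = growth at the plate median or of vehicle wells; lower values mean less growth of the strain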
Conditions: S. cerevisiae deletion strains, growth OD

Measured: normalized growth

CCCN1CCC[C@@H]2Cc3nc(N)ncc3C[C@H]21
inactive: locus YAL013W, strain DEP1, hits give low values 1.02 | locus YAL040C, strain CLN3, hits give low values 1.01 | locus YCL061C, strain MRC1 (second series), hits give low values 1.01 | locus YDR363W, strain ESC2, hits give low values 0.999 | locus YER002W, strain NOP16, hits give low values 1.02 | locus YMR307W, strain GAS1, hits give low values 0.995 | locus YNL128W, strain TEP1, hits give low values 1.01 | locus YNL175C, strain NOP13, hits give low values 1.02 | locus YNL197C, strain WHI3, hits give low values 1.01 | locus YNL224C, strain SQS1, hits give low values 1.01 | locus YNL322C, strain KRE1, hits give low values 0.999 | locus YOR083W, strain WHI5 (second series), hits give low values 1.01 | locus YPL241C, strain CIN2, hits give low values 1
